Results reported in PubChem BioAssay AID1347426 (Functional Genomics Laboratory (NCATS/FGL), 2020).
About 1,400 (4.5%) of roughly 31,000 sequences were called active.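 Rule for the calls: active = median seed-adjusted z-score above 1 or below -1; inactive = the rest.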 The sample as a whole holds a higher share of actives than the screen did.

Test: Novel Modifiers of Survival Motor Neuron (SMN) Protein: Gene Identification via Genome-wide siRNA Screen;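 note: luminescence tracks full-length SMN protein made from the SMN2 reporter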
Settings: HEK293T SMN2-luciferase reporter, siRNA knockdown, 72 h; actives lie on both sides
How it was run: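 HEK293T cells stably expressing an SMN2 splicing/cDNA-luciferase reporter were reverse-transfected with a druggable-genome siRNA library and read by luminescence at 72 hours; hits defined by MAD score above 1.0 or below -1.0.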

Row | Sequence | median seed-adjusted z-score
1 | GCUUAGGUCUUGCUCUCAATT against YWHAE | 1.38 (active)
2 | GCUUUCGUCAAGUCAAAGATT against TIRAP | -0.431 (inactive)
3 | CCUACACGGUCCUUCGUAATT against HEPHL1 | 0.0681 (inactive)
4 | CAGACUCCCUCAUCACCAATT against ALAS1 | -1.15 (active)
5 | GGAUUACUCUUUUGGUGCATT against IRF5 | -0.146 (inactive)
6 | GCAAUAGUCAGGAGCGAUATT against PPP1R10 | 1.41 (active)
7 | CUACCGGGCUGACCUCAAATT against GPR153 | -1.08 (active)
8 | GCAUCUUUCUGAGUUCACUTT against SLC22A11 | 0 (inactive)
9 | AGAGUGGAUUUGUACCAAATT against RAB39B | 0.485 (inactive)
10 | GCCCUUUACAUACUCUUCATT against IL23R | 0.512 (inactive)
11 | AGAUCAACCCAGAUAACUATT against INCENP | -0.339 (inactive)
12 | GCGAGUAGAUAAUAUCGAATT against MAP3K5 | -0.285 (inactive)
13 | GCUUCUCGGCUGUCCAUGATT against CLCNKB | 0.428 (inactive)
14 | AAUUCGAUAUGUUCAGCAATT against GPX4 | -1.18 (active)
15 | GAGCAUGUUUUUACCCUUUTT against MGC17403 | 0.204 (inactive)
16 | GCAGAUCCAUCAACUACGATT against UBR4 | 0.602 (inactive)
17 | GGACUUGCUCGGCUCUAUATT against CRKRS | -1.16 (active)
18 | GGACUUUGCCUAUGUCUGUTT against TFAP2C | 1.28 (active)
19 | CCAAGGAGUCGUCUACUUUTT against B3GAT3 | -0.00603 (inactive)
20 | CCUCGAUUCCAUUAUCAUUTT against RECQL4 | 0.475 (inactive)
21 | GGAGGUCUAUAUUAUAAGATT against CFHR4 | -0.0972 (inactive)
22 | CACUGAAUGUGAGAGCUGUTT against HRC | 1.06 (active)

Row | Sequence | median seed-adjusted z-score
23 | GCCCUGACAUUUCCCGAAATT against FOXJ2 | -0.627 (inactive)
24 | CAGCCUUCAUGAGAUGUUATT against AMPD3 | -0.0865 (inactive)
25 | CCUAUUUGGUGUUAACAUATT against DIRAS1 | -0.751 (inactive)
26 | UUAUCACAGAGCAACCUAATT against NUBPL | 0.105 (inactive)
27 | CCCAAUUCAGAUUACUACATT against POLN | -0.129 (inactive)
28 | GGAUCAAGGCUAUGUGGAUTT against CYB5R1 | 0 (inactive)
29 | CUAUCCAACUCAAACGAUUTT against USP9Y | 0.012 (inactive)
30 | GGACAUAAUGUAUUAUACUTT against DDHD1 | 0 (inactive)
31 | CACUAGAAAUAACAAUGGATT against TMPRSS11D | -0.0643 (inactive)
32 | GAGGGUCUCUUCUUAAGUATT against CAD | 2.37 (active)
33 | CUAAUAACAGGGUACAGUATT against ZNF238 | -0.491 (inactive)
34 | GAAGAACCCUGGUCUUUCATT against CARD14 | -0.104 (inactive)
35 | GGACAACAUUUGACACCAATT against APOBEC2 | 0.232 (inactive)
36 | CGUGGACAGCUGCAGAAAATT against EDIL3 | 0 (inactive)
37 | GCUGCUAUCAGUGAACGGATT against LIN7A | -1.39 (active)
38 | UCAUGUAUGUGGGAGCCAATT against SNCG | -0.169 (inactive)
39 | CCAAAUUCCGCUCUCAUGATT against SFRS9 | -0.144 (inactive)
40 | CAGUGACCCGGAUCCUCUATT against RHCG | 0.375 (inactive)
41 | GCUCUAUGUCUACAUCAAUTT against DAXX | 0.349 (inactive)
42 | CGACCGCACCUGGAAUGAATT against PLA2G4D | -0.233 (inactive)
43 | GAAUGCAUGUGAUCACCUATT against SF3B14 | -1.26 (active)
44 | GGAAGAACGUGUAACCGAATT against RDX | 0.123 (inactive)

Row | Sequence | median seed-adjusted z-score
45 | CAUCAACUAUAUCACAGUATT against ATP13A5 | 0.241 (inactive)
46 | GACUGUGAGACUUACCAUATT against MED20 | -1.66 (active)
47 | AGCCUAUGGUCGGAACGAATT against APOBEC3F | -0.315 (inactive)
48 | GAGUCAACCCAUACAUUAATT against PLS1 | -0.0715 (inactive)
49 | GGCACUAUUUCCAAUGGAATT against ADAMTS12 | -0.0721 (inactive)
50 | GCUCCUCAAAGGAUAUGAATT against CAB39L | 0 (inactive)
51 | CGACUUGUUGUAUAAGUAUTT against DYNC1LI2 | -0.491 (inactive)
52 | GGAUGAGCAGUACCAGGCATT against PYCARD | 0.117 (inactive)
53 | CUGUUAUUCUUCAUACCUATT against TAAR8 | 0.0792 (inactive)
54 | CCUUCUUCUGGAUACCGAUTT against ABCA9 | -0.139 (inactive)
55 | CAAAGAUUCUGACUGAUGATT against GPATCH4 | -0.519 (inactive)
56 | CAGCAUACUUUAUCGCCUUTT against DICER1 | 0.101 (inactive)
57 | CUACCACGCAGUCAACCUUTT against LTB4R2 | -0.26 (inactive)
58 | GAAUAACCGUUGGUUUAAUTT against U2AF1 | 2.08 (active)
59 | CGUUGCUAGUGCUCACUUATT against FRAG1 | -0.554 (inactive)
60 | GGGUGUCUAAAGGUACAUATT against FSD2 | 0.359 (inactive)
61 | CGGGCGAGUUUACUAUGUATT against ITCH | 0.199 (inactive)
62 | AGAUGAAUCUGGAAUCGGUTT against LCN1 | 0.0607 (inactive)
63 | CAGAAUAUAUGACAGGAAATT against YY1 | 1.94 (active)
64 | GGUGUAUGCUGAGGUGAAATT against EIF2C1 | 0.215 (inactive)
65 | CGAAGUUCAUAGACGAGAUTT against PPP1R2 | 0.208 (inactive)
66 | CGAUGGGUAUGAGCCUGGATT against ATHL1 | 0 (inactive)

Row | Sequence | median seed-adjusted z-score
67 | GCCUGCAAGUGUCCCAAAATT against NTN1 | -0.0419 (inactive)
68 | CGCUCACUGUUCUUCGGCUTT against RAD9A | -0.0564 (inactive)
69 | CGCCGACUGUCAUGCUUCATT against FCN1 | 0.346 (inactive)
70 | CAUACACUCUACUCCUGCUTT against CDH26 | 0 (inactive)
71 | CCACCCUUCCGAGACAUGATT against TOP3B | -1.11 (active)
72 | GGAAAUCCAUCUACCGCUATT against SORL1 | 0.357 (inactive)
73 | CAAAGUACCGAGUCGAAUATT against SENP7 | 0.547 (inactive)
74 | GCGAGAGUCUGCAUAGGUATT against GRIN2D | -0.135 (inactive)
75 | CAACUUCUAUAGUCGAAUATT against TXNDC3 | -0.649 (inactive)
76 | GGAGGCUCGUUUUCCCGUATT against EGR4 | 0 (inactive)
77 | GCUGCGUCAUUUUCGAAAATT against MOXD1 | -0.162 (inactive)
78 | CAGCAUUUAUCAAGUCUUATT against BMP6 | 0.301 (inactive)
79 | GGCUCUCAGAUUGUUGACATT against GABARAPL2 | 0.528 (inactive)
80 | GGACGUGACUUACAUAGUUTT against PRLR | 0.394 (inactive)
81 | CCCAAGAAAUAUUAACAUUTT against AP3S1 | 0.787 (inactive)
82 | GCUCAACUCUCAUUCGGCATT against ZNF550 | 0.131 (inactive)
83 | GGAGUUCCAAUGGAAGUUATT against PSMD14 | 0.375 (inactive)
84 | GGGAUGAUUCAGACAAACATT against ZC3HAV1 | 0.522 (inactive)
85 | AGUGCGCCCAGAAUCUAAATT against ZNF689 | 0.448 (inactive)
86 | CAAAGGUUAUUCUGCAUAUTT against CTSO | 0.322 (inactive)
87 | GCAGGACCUUUUAGCAUCUTT against LYL1 | -0.118 (inactive)
88 | GCAAGACCGAAGUAAACUATT against GPX4 | -1.18 (active)

Row | Sequence | median seed-adjusted z-score
89 | GCCUGAACCGAGUAGAAGATT against KCNQ1 | -0.0525 (inactive)
90 | GGAGAGGAUUAUUUCCGCATT against SDR9C7 | 0 (inactive)
91 | GCGAUGAGGUGGACUUGUATT against ST3GAL1 | 0.255 (inactive)
92 | AGCCUGUAGCUUAAACUUATT against KCTD12 | 0.431 (inactive)
93 | GAACUUCUACUUUAACAAATT against HS3ST1 | 1.21 (active)
94 | UGUUCAGUCUGGAAUUUCATT against MAP2K1 | 0.942 (inactive)
95 | GAAAAUGUGGGAUCAAGAATT against COQ7 | 0.159 (inactive)
96 | GCAGCUAUCUCUGUACAGATT against MAPK8IP3 | 0.734 (inactive)
97 | CCUACAGCAGUGUCUAUGATT against EIF3C | 0.56 (inactive)
98 | GAACCUCUAUUGUGGACAATT against TMEM1 | -0.191 (inactive)
99 | CCGGCUUCCUCAUUACCUUTT against SLC2A14 | -1.09 (active)
100 | GCCUUAUUGUUACAUGGUUTT against SLC19A2 | -0.679 (inactive)
101 | GGUCAAUACACCUAAGAAATT against PRDX1 | 0.288 (inactive)
102 | GCAUCAGCUCACAACAAAATT against SF3B4 | -2.56 (active)
103 | CCAAGAAACUAACACGCUATT against PFKFB2 | 0.311 (inactive)
104 | CUACAAAUCCCUUACCAAUTT against TRDMT1 | 0 (inactive)
105 | GCAGAAUACUUCUAUGAAUTT against WIF1 | -0.521 (inactive)
106 | CUUAAGAUCCCACACCUCATT against SLC39A4 | 0.0304 (inactive)
107 | CGAUGUUGAAGUUACACCATT against ATP13A4 | -1.09 (active)
108 | AGAUCAAGGUGUACGAGAUTT against KIF26A | -0.428 (inactive)
109 | GCUACGAAAUGCUUGCUCATT against GALT | 0.484 (inactive)
